# RORg inh – blocks mouse ROR gamma transcriptional activity; P51450; hit rate 5.4% among 310,000; Potency, µM (top dose mostly 53.6 µM), hits mostly inhibitors; Drosophila S2 Gal4-RORgamma UAS-luciferase reporter, 20 h; also: nearly all actives have a fitted effect of over 60% in size
# Target sequence (P51450 whole entry, looked up, the tested form may be a part): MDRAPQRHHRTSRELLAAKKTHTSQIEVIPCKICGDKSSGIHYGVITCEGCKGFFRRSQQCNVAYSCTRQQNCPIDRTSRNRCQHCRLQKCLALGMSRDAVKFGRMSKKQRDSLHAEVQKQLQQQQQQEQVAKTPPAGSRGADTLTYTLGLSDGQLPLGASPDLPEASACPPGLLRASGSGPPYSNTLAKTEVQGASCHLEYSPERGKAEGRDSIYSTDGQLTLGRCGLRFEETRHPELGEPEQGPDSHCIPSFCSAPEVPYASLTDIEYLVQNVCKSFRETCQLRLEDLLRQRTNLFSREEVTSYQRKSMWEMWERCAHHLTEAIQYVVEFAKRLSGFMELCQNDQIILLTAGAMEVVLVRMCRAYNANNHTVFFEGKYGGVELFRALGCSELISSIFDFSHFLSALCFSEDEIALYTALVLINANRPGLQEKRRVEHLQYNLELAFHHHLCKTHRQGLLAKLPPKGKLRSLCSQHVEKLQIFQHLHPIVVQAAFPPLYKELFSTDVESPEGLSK
#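 Stably transfected Drosophila Schneider cells are the test system, with ROR gamma fused to Gal4 and luciferase under UAS control; luminescence is read after 20 hr of 700 uM copper sulfate induction at ambient temperature.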
# TDP1 block – blocks human tyrosyl-DNA phosphodiesterase 1; Potency, µM (series often up to 130 µM), most hits filed as inhibitors; recombinant TDP1, AlphaScreen DNA substrate cleavage; hit rate 0.28% among 350,000; Q9NUW8; AID 485290; also: nearly all actives have a fitted effect of over 40% in size
#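 E. coli-derived human Tdp1, 1 nM final. Cpd preinc 15 min RT; substrate 15 nM final, 5 min RT; AS bead mix 10 ug/ml final, 10 min RT. Signal loss = tyrosine-FITC cleavage. No-enzyme wells = max signal.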
# VP16 counter – inhibits Gal4-VP16 luciferase reporter, ROR gamma counter-screen | Drosophila S2 Gal4-VP16 UAS-luciferase, luminescence, 20 h | Potency, µM (doses to about 53.6 µM), usual class: inhibitors | hit rate 3.5% among 310,000;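 also: Gal4-VP16 expression switched on by copper sulfate through the metallothionein promoter; nearly all actives have a fitted effect of over 50% in size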
# DT40 TDP1 no CPT – qHTS for Inhibitors of human tyrosyl-DNA phosphodiesterase 1 (TDP1): qHTS in cells in absence of CPT; Potency, µM (doses to about 46.2 µM), actives largely listed as inhibitors; hit rate 15% among 420,000; DT40 Tdp1-/- hTDP1 cells, no CPT, ATP luminescence, 48 h; also: nearly all actives have a fitted effect of over 55% in size
#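 Cells were dispensed at 400 per well, compounds added by pin tool, plates incubated ≥48 hr at 37 °C, then CellTiter-Glo added for 30 min at room temperature before luminescence reading. Line: DT40 Tdp1-/- complemented with hTDP1; camptothecin omitted.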
# TDP1 cell CPT – DT40-hTDP1 cell growth loss with CPT; chicken DT40 Tdp1-/-;hTDP1 cells + 20 nM CPT, ATP luminescence, 48 h; Potency, µM (series often up to 46.2 µM), most hits filed as inhibitors; hit rate 12% among 420,000; AID 686979; also: nearly all actives have a fitted effect of over 55% in size
#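 Chicken DT40 Tdp1-/- cells stably complemented with human TDP1 were seeded at 400 cells/well in medium containing 20 nM camptothecin, exposed to pin-transferred compounds, and grown at 37 °C for at least 48 hr. Viability was read as ATP luminescence.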
# Hits are given with their value; n = inactive; u = inconclusive; x = no result given; [ ] = remark or other dose. Shown are actives, neighbours in structure and some others; about 19% of the full set was active somewhere. Calls follow the shape of the dose curve; as a rule, active = well fitted curve in the direction sought with a large enough effect; inconclusive = small, poorly fitted or top-dose-only effect, or another doubt; inactive = no such curve, though single readings can be large; an effect the other way counts as inactive or inconclusive.
SMILES,RORg inh,TDP1 block,VP16 counter,DT40 TDP1 no CPT,TDP1 cell CPT
O=C(NC(c1ccccc1)c1cnccn1)C1CCN(CCCOc2ccccc2)CC1 (stereo not given),x,x,x,n,n
Cc1ccc(NC(=O)C(=O)NCc2ccco2)cc1,x,n[12.3 µM],x,n,n
O=C(Nc1ccccc1)c1ccc(N2CCN(c3ccccn3)CC2)c(S(=O)(=O)N2CCOCC2)c1,n,n,n,n,n
CS(=O)(=O)N(CC(=O)Nc1ccc(Br)cc1)C1CCCCC1,n,x,n,23µM,u
COc1ccccc1Nc1nc(N)nc(CSC(=S)N2CCCCC2)n1,n,x,n,13µM,8.2µM
O=C(NNC(=O)C1CCN(S(=O)(=O)c2ccc(Cl)cc2)CC1)c1ccncc1,n,n,n,n,n
COC(=O)C1=CN(c2ccc(C(C)(C)C)cc2)C(N)=C(C#N)C1c1cccc2ccccc12 (stereo not given),x,x,x,13µM,15µM
Cc1cccc(Nc2nc(N)nc(N)c2S(=O)(=O)c2ccccc2)c1,x,n,x,x,x
CCN(c1ccccc1)S(=O)(=O)c1ccc(C(=O)Nc2cccc(C)n2)cc1,x,n,x,11.6µM,23.1µM
COc1ccc(NC(=O)CSc2ccc(NC(C)=O)cc2)cc1S(=O)(=O)N1CCOCC1,x,n,x,n,n
Cc1cc(-c2ccc(S(=O)(=O)Nc3cccc(C)c3C)s2)on1,x,n,x,2.6µM,2.9µM
CCc1nc2c(OCCOc3ccc(F)cc3)cccn2c1N(C)C(=O)C(C)C,x,x,x,16µM,u
O=C(Nc1ccsc1C(=O)NC1CCCCC1)c1ccccc1,n,n,n,21µM,u
Cc1ccccc1NC(=S)NC(=O)COc1ccccc1C,13µM,n,u,n,n
CN(C)c1ccc(CNC(=O)C2(C)Cc3c(-c4cccc(C(F)(F)F)c4)ccnc3O2)cc1 (stereo not given),x,x,x,u,16.4µM
O=C(c1cnccn1)N1CCC2(CC1)CN(c1ncccn1)C2,n,x,n,n,n
O=C(N/N=C/C(Br)=C/c1ccccc1)c1ccccc1[N+](=O)[O-],n,n,n,13µM,13µM
Cc1nc(Nc2nc3c(c(=O)[nH]2)CCC3)nc2ccccc12,x,x,x,4.1µM,5.8µM
Cc1ccc(-c2csc3ncnc(-n4cnc5ccccc54)c23)cc1,u,n,u,18µM,u
Cc1ccc(C2(C)NC(=O)N(CC(=O)N3CCN(S(=O)(=O)c4cccc(F)c4)CC3)C2=O)cc1 (stereo not given),n,n,n,n,n
COc1ccc(OC)c(CNC(=O)Cc2ccc(NC(=O)N3CCSc4ncccc43)cc2)c1,x,n,x,u,u
O=C(Nc1ccc(N2CCOCC2)cc1N1CCOCC1)c1ccc(Cl)cc1,n,n,n,u,u
CCCn1c(=O)[nH]c2ccccc21,n,n,n,n,n
CCN1C(=O)[C@H]2[C@@H](c3ccc(-c4ccc(OC)cc4)c(OC)c3)N[C@@](Cc3ccccc3)(C(=O)OC)[C@H]2C1=O,x,n,x,u,u
O=[N+]([O-])c1ccc2[nH]c(=S)sc2c1,x,x,x,21µM,23µM
SMILES,RORg inh,TDP1 block,VP16 counter,DT40 TDP1 no CPT,TDP1 cell CPT
CCCOc1ccc(CN(C(=O)Cc2coc3ccc(CC)cc23)C2CCS(=O)(=O)C2)cc1 (stereo not given),x,n,x,u,u
CC(CNC(=O)Cn1ccc2cc(S(=O)(=O)N3CCCC3)ccc21)c1ccccc1 (stereo not given),n,n,n,23µM,18µM
CCCCn1cnc2c(SCc3ccc([N+](=O)[O-])cc3)nc(N)nc21,x,x,x,u,15µM
COc1ccccc1N1CCN(S(=O)(=O)c2ccc(-c3cnc(C4CC4)o3)cc2)CC1,u,n,n,21µM,u
Cn1nnnc1SCc1ccc(C(=O)Nc2nccs2)cc1,n,n,n,n,n
CCc1ccc(CNC(=O)C2COc3ccccc3C2)cc1 (stereo not given),x,n,x,n,n
O=C(NC(NC(=S)Nc1cccc(Cl)c1)C(Cl)(Cl)Cl)OCc1ccccc1 (stereo not given),u,n,u,18µM,u
Cc1ccc(Cn2cc(CCC(=O)NCC(C)c3ccccc3)c3ccccc32)cc1 (stereo not given),x,n,x,16µM,u
CCOc1ccc(-c2nnn(CC(=O)NCCc3c[nH]c4ccccc34)n2)cc1,n,n,n,n,n
CS(=O)(=O)N1CCN(c2ccccc2NC(=O)c2ccc3c(c2)OCCO3)CC1,n,n,n,u,u
Cc1cc(O)c(C(C)C)cc1NC(=O)c1ccc(Cl)cc1,n,n,n,u,u
CN(C)c1cc(Nc2ccc(O)cc2)c([N+](=O)[O-])c2nonc12,n,n,n,n,n
CC(C)[C@@H]1Cc2[nH][nH]c(=O)c2[C@H](c2ccc(F)cc2)O1,x,x,x,u,n
CCOc1ccc(NC(c2ccc(Cl)cc2)c2nnc(-c3cccc(F)c3)o2)cc1 (stereo not given),x,n,x,n,u
COc1ccc(/C=N\NC(=O)c2ccccc2Br)cc1COc1ccc(F)cc1,u,n,n,18.4µM,u
O=[N+]([O-])c1cc2nc(O)c(O)nc2cc1[N+](=O)[O-],n,n,n,x,x
CC(C)=CCC1=C(OCC(=O)O)C(=O)c2ccccc2C1=O,u,n,2.2µM,29µM,23µM
COc1ccc2nc(NC(=O)CSc3nnc(N)s3)sc2c1,n,n,n,n,n
COC(=O)c1ccc2c(c1)N(C)C(=O)CS2,n,n,n,n,n
O=C(CCC(=O)N(CC(=O)NC1CCCC1)c1ccccc1F)Nc1nccs1,13µM,x,n,n,n
CCc1ccc(/C=C2\SC(=S)N(CCCC(=O)N(CCO)c3ccccc3)C2=O)cc1,x,x,x,16µM,u
CCCCNc1nc(=S)n(-c2ccccc2)c(C)c1C(C)=O,n,n,n,23µM,16µM
O=c1n(Cc2ccc(Cl)cc2)c2ccccc2c2nc(-c3ccccc3)nn12,x,n,x,u,n
CCN(CC)C(=O)OCc1c(-c2ccccc2)ncc2ccccc12,x,n,x,23µM,u
CCOC(=O)[C@H]1[C@H]2COc3ccc(Cl)cc3[C@@H]2N2C(=O)c3cc(F)c(F)cc3NC(=O)[C@@]12C,x,n,x,23µM,u
CCOc1cc2ccccc2cc1C(=O)OCC(=O)Nc1ccc(Br)cc1,x,x,x,n,n
CCOCCCNC(=O)C1(O)c2cc(Br)ccc2NC(=O)N1c1ccc(CC)cc1 (stereo not given),n,x,n,n,n
